The text below walks through data of ChEMBL document CHEMBL1157539, “Thousands of chemical starting points for antimalarial lead identification” (Nature, 2010).

Each structure is given as a SMILES string.

What all share (assay type): functional
For test [1], the system named is Plasmodium falciparum. The test is described as follows: GSK_TCMDC: Inhibition of Plasmodium falciparum 3D7 in whole red blood cells, using parasite LDH activity as an index of growth. Test compounds present at 2uM.
Test [2] concerns Plasmodium falciparum. The test is described as follows: GSK_TCMDC: Inhibition of Plasmodium falciparum Dd2 in whole red blood cells, using parasite LDH activity as an index of growth. Test compounds present at 2uM.
A further test relates to HepG2. The test is described as follows: GSK_TCMDC: Percent inhibition of human HepG2 cell line. Test compounds present at 10uM.

With `CCOc1ccc2[nH]c(C)cc(=NN=Cc3ccccc3)c2c1`, the Inhibition is listed as 96% in the test with Plasmodium falciparum [1], 8% with Plasmodium falciparum [2] and 5% in the test with HepG2.
Turning to `COc1ccc(-c2csc(C(=O)NC3CCC(N4CCC(c5ccccc5C)CC4)CC3)c2)cc1` (stereo not given), the values for the Inhibition with Plasmodium falciparum [1], in the test on Plasmodium falciparum [2] and with HepG2 were 100%, 99% and 64%, respectively.
In the same order, the values of `CCOc1ccccc1CNc1nccc(NCc2ccc(Cl)cc2Cl)n1` are 83%, 58% and 26%.
In the same order, the values of `CC(C)CC(=O)NC1CCN(Cc2c(-c3cccs3)nc3ccccc3c2C(=O)N[C@@H](C)C2CCCCC2)CC1` are 96%, 97% and 0%.
In the same order, the values of `CC(C)C[C@H]1c2[nH]c3ccc(Cl)cc3c2CCN1C(=O)CCc1ccccc1` are 95%, 81% and 0%.
Regarding `CC(C)N1CCN(C(CN2CCN(CCCOc3ccc4ccccc4c3)CC2)c2ccc(F)cc2)CC1.Cl` (stereo not given), the Inhibition came out at 100% in the test with Plasmodium falciparum [1], 91% with Plasmodium falciparum [2] and 59% in the test on HepG2.
For `CC(C)Cc1c(O)nc(SCCN2CCOCC2)[nH]c1=O.Cl` the same measures were 88%, 0% and 19%.
For the molecule `CCCC(=O)Nc1ccc(OCCCN(Cc2ccccc2OC(F)(F)F)c2ccc(C#N)c(C(F)(F)F)c2)cc1`, the Inhibition with Plasmodium falciparum [1] is 94%; in the test with Plasmodium falciparum [2], 95%; with HepG2, 0%.
In the same order, the values of `O=C(Nc1ccc(-c2nc3ccccc3[nH]2)cc1)c1ccc(-c2cccc([N+](=O)[O-])c2)o1` are 100%, 97% and 47%.
In the same order, the values of `CN(Cc1ccccc1)C(=O)CCNS(=O)(=O)c1cc(Br)cnc1N` are 91%, 61% and 0%.
In the same order, the values of `O=C(O)CCSSc1cccc[n+]1[O-]` are 95%, 0% and 100%.
On to `N#Cc1cccc(C(=O)Nc2cccc(-c3cccc(CN4CCNCC4)c3)c2)c1.O=C(O)C(F)(F)F`, for which the Inhibition is given as 89% with Plasmodium falciparum [1], 10% with Plasmodium falciparum [2] and 37% with HepG2.
For `Cc1cccc2nc(-c3cccc(-c4ccc(NC(=O)COc5ccccc5C(N)=O)cc4)c3)[nH]c12` the same measures were 100%, 47% and 18%.
For `CCCN(CCC)C(=O)c1cc(C(=O)N[C@@H](Cc2ccccc2)[C@H](O)CNCc2cccc(C(F)(F)F)c2)cc(N2CCCCS2(=O)=O)c1` the same measures were 99%, 74% and 0%.
For `CCCCc1cc(NCC)nc(Nc2ccc(OC)cc2)n1` the same measures were 85%, 32% and 30%.
On to `COc1cc2c(cc1OC)CN(CCCCc1ccc(NC(=O)c3cc(Cl)cc(Cl)c3)cc1)CC2`, for which the Inhibition with Plasmodium falciparum [1] is 95%; with Plasmodium falciparum [2], 4%; with HepG2, 21%.
In the same order, the values of `O=C(N[C@@H](Cc1ccccc1)C(=O)NCCN1CCOCC1)c1ccc(O)c(-c2ccc(Cl)c(Cl)c2)c1` are 97%, 31% and 0%.
For the molecule `CCOC(=O)c1ccc(NC(=O)NCCCC2CCCN(CCCCCNC(=O)/C=C/c3ccc(Cl)c(Cl)c3)C2)cc1` (stereo not given), the Inhibition in the test with Plasmodium falciparum [1] is recorded as 96%; with Plasmodium falciparum [2] it was 30%; in the test with HepG2, 14%.
For `CN(C)CCC1CCCc2ccc(NC(=O)Nc3ccc(-c4ccncc4)c4ccccc34)cc21.Cl` (stereo not given) the same measures were 89%, 27% and 34%.
For `Cc1cc(N2CCCC2)nc(Nc2ccc(NC(=O)C(C)(C)C)cc2)n1` the same measures were 95%, 15% and 24%.
With `O=c1cc(NCCCNC2CCCc3c2ccc2ccccc32)[nH]c2ccccc12` (stereo not given), the Inhibition in the test with Plasmodium falciparum [1] came to 94%; in the test on Plasmodium falciparum [2] it was 30%; with HepG2 it was 0%.
For `Cc1cc(NCCC(=O)NCc2cccc(F)c2)nc(NCCc2ccc(F)cc2)n1.O=C(O)C(F)(F)F` the same measures were 89%, 2% and 0%.
In the same order, the values of `COc1cc(O)c2c(=O)c(OC)c(-c3cccc(Cl)c3OC3O[C@H](CO)[C@@H](O)[C@H](O)[C@H]3O)oc2c1OC` (stereo not given in full) are 100%, 6% and 16%.
Consider `CCc1cc2c3c(N)nc(N)nc3ccc2n1C(CC)CC`, for which the Inhibition stood at 96% in the test with Plasmodium falciparum [1], 12% in the test with Plasmodium falciparum [2] and 71% in the test on HepG2.
Regarding `COc1ccccc1CN1CCC(NC(=O)c2ccc(-c3cccc(C(F)(F)F)c3)s2)CC1.O=C(O)C(F)(F)F`, the Inhibition in the test with Plasmodium falciparum [1] came out at 85%; with Plasmodium falciparum [2], 12%; with HepG2, 83%.
On to `CCN(c1ccc(F)cc1)S(=O)(=O)c1cc(Br)cc2c1N(C(=O)C1CC1)CC2`, for which the Inhibition worked out at 88% in the test with Plasmodium falciparum [1], 79% in the test on Plasmodium falciparum [2] and 0% in the test on HepG2.
In the same order, the values of `CN(C)c1ccc(CN2CCC(NC(=O)c3ccc(-c4cccc(F)c4)s3)CC2)cc1.O=C(O)C(F)(F)F` are 91%, 18% and 55%.
For `CN(c1ccc(NC(=O)Nc2cc(C(F)(F)F)ccc2F)cc1)c1ccnc(NCCN2CCCC2)n1.O=C(O)C(F)(F)F` the same measures were 93%, 1% and 94%.
In the same order, the values of `CN1CCN(c2cc(NC(=O)c3ccc(-c4ccc(C#N)cc4)cc3)ccc2Cl)CC1` are 100%, 94% and 29%.
As for `Cn1cncc1C(=O)Nc1ccc(-c2cccc(-c3nc4cc(C(F)(F)F)ccc4[nH]3)c2)cc1`, the figures for the Inhibition in the test with Plasmodium falciparum [1], in the test with Plasmodium falciparum [2] and in the test on HepG2 were 100%, 3% and 34%, respectively.

For orientation: Inhibition means how much of the control response was suppressed. Read a high Inhibition as a response far below the control.
